Values joined by “and” are separate entries in the source; they are usually repeats but may differ in a detail not shown here. Equal values may be shown once. Compounds without any hit were thinned out: in the full panel of roughly 79,000, 15% have a hit. A structure can be active in one record and inactive in another. Active and inactive are the calls of the source. Rule as the data show it: active = growth inhibition above about 70%; inactive = the rest.
Tests used:
[1] = NCI Yeast Anticancer Drug Screen. Data for the rad50 strain (AID 155);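 also: 0% = growth of vehicle-only cultures of the same strain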; conditions: S. cerevisiae rad50 strain growth inhibition, stronger effect = higher value
Outline: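 Readout: growth inhibition relative to vehicle-treated cultures. Compound exposure was carried out in a genetically defined yeast strain deficient in DNA damage repair.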

[2] = NCI Yeast Anticancer Drug Screen. Data for the mec2-1 strain (AID 157); conditions: S. cerevisiae mec2-1 strain, stronger effect = higher value
Outline: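 mec2-1 yeast strain, carrying an alteration in DNA damage repair or cell cycle control, was exposed to compounds; growth inhibition was measured relative to vehicle-treated controls.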

[3] = NCI Yeast Anticancer Drug Screen. Data for the sgs1 mgt1 strain (AID 161);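 also: 0% = growth of cultures given vehicle only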; conditions: S. cerevisiae sgs1 mgt1 strain, stronger effect = higher value
Outline: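 Percent growth inhibition was derived by comparing compound-exposed mutant yeast with vehicle-exposed cultures. The strain carries alterations in DNA damage repair.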

[4] = NCI Yeast Anticancer Drug Screen. Data for the cln2 rad14 strain (AID 165);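 also: 0% = growth equal to vehicle treated cultures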; conditions: S. cerevisiae cln2 rad14 strain, stronger effect = higher value
Outline: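 Yeast carrying cln2 and rad14 alterations (cell cycle control and DNA damage repair) were exposed to compounds. Growth inhibition was measured against vehicle-treated controls.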

[5] = NCI Yeast Anticancer Drug Screen. Data for the bub3 strain (AID 167); conditions: S. cerevisiae bub3 mutant strain, stronger effect = higher value
Outline: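 Readout: yeast growth inhibition, expressed relative to vehicle-only wells. The test organism is a mutant strain from a panel with lesions in DNA repair or checkpoint genes.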

[6] = NCI Yeast Anticancer Drug Screen. Data for the mlh1 rad18 strain (AID 175); conditions: S. cerevisiae mlh1 rad18 strain growth inhibition, stronger effect = higher value
Outline: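 Growth inhibition of the yeast strain was measured after compound exposure and expressed relative to vehicle-treated controls. The strain carries defined defects in DNA damage repair.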

[7] = at 5.0 µM (retest, dose inferred, filed as 0.5)
[8] = at 50.0 µM (retest, dose inferred, filed as 5.0)

Measured: growth inhibition

CC(=O)Nc1ccc(S(=O)(=O)N(CCO)CCO)cc1
inactive: [1]; [7] -2% | [1]; [8] -4% | [1]; at 50.0 µM 15.2% | [2]; [7] -12% | [2]; [8] -5% | [3]; [7] -12% | [3]; [8] -4% | [3]; at 50.0 µM 40.5% | [4]; [7] 0% | [4]; [8] 1% | [4]; at 50.0 µM 57% | [5]; [7] -7% | [5]; [8] 1% | [6]; [7] -20% | [6]; [8] -9%
active: [2]; at 50.0 µM 98.5% | [5]; at 50.0 µM 80.7% | [6]; at 50.0 µM 91.2%

CCOC(=O)c1c[nH]c2c(ccc3cccnc32)c1=O
85% (active) and 56% (inactive): [3]; [8]
inactive: [1]; [7] 10% and 5% | [1]; [8] 64% and 66% | [1]; at 50.0 µM 38% and 38.8% | [2]; [7] 7% and -15% | [2]; [8] 64% and 43% | [2]; at 50.0 µM 13.9% and 12.2% | [3]; [7] 8% and -1% | [3]; at 50.0 µM 10.8% and 52.7% | [4]; [7] 3% and -3% | [4]; [8] 43% and 41% | [4]; at 50.0 µM 26.9% and 24.3% | [5]; [7] -3% and 4% | [5]; [8] 48% and 43% | [5]; at 50.0 µM 18.4% and 6.8% | [6]; [7] 2% and -1%
37.7% (inactive) and 79.8% (active): [6]; at 50.0 µM
active: [6]; [8] 84% and 79%

O=C1c2cccc(NCCCNCCO)c2C(=O)c2cccc(NCCCNCCO)c21
active: [6]; at 50.0 µM 81.5% and 83.4%
inactive: [1]; [7] 33% | [1]; [8] 47% | [1]; at 50.0 µM 43.2% and 9.05% | [2]; [7] -8% | [2]; [8] 2% | [2]; at 50.0 µM 23.6% and 5.3% | [3]; [7] 26% | [3]; [8] 39% | [4]; [7] 30% | [4]; [8] 39% | [4]; at 50.0 µM 9% and 48.1% | [5]; [7] 13% | [5]; [8] 39% | [5]; at 50.0 µM -8.35% and 63.1% | [6]; [7] 15% | [6]; [8] 42%
12.7% (inactive) and 88.5% (active): [3]; at 50.0 µM

CCCCCCCCCCCCCCCC[N+](C)(C)Cc1cnc[nH]1
active: [1]; [7] 99% | [1]; [8] 98% | [1]; at 50.0 µM 90.3% | [2]; [7] 99% | [2]; [8] 99% | [2]; at 50.0 µM 91.2% | [3]; [7] 98% | [3]; [8] 99% | [3]; at 50.0 µM 91.8% | [4]; [7] 95% | [4]; [8] 99% | [4]; at 50.0 µM 89.7% | [5]; [7] 99% | [5]; [8] 99% | [5]; at 50.0 µM 91% | [6]; [7] 98% | [6]; [8] 98% | [6]; at 50.0 µM 89.1%

CCCCCCCCCCCCCCCCOP(=O)(O)OP(=O)(O)OCC1OC(n2ccc(N)nc2=O)C(O)C1O (configuration not stated)
-9.4% (inactive) and 84.5% (active): [5]; at 50.0 µM
-2.65% (inactive) and 89.8% (active): [2]; at 50.0 µM
-2% (inactive) and 81.4% (active): [1]; at 50.0 µM
55% (inactive) and 87.5% (active): [3]; at 50.0 µM
33% (inactive) and 90.5% (active): [6]; at 50.0 µM
9.5% (inactive) and 84.7% (active): [4]; at 50.0 µM
active: [1]; [7] 97% | [1]; [8] 97% | [2]; [7] 98% | [2]; [8] 98% | [3]; [7] 98% | [3]; [8] 98% | [4]; [7] 92% | [4]; [8] 90% | [5]; [7] 98% | [5]; [8] 98% | [6]; [7] 94% | [6]; [8] 95%

CC1=C(C(=O)Nc2c(C)cccc2C)C(c2ccc3c(c2)OCO3)C(C(=O)Nc2c(C)cccc2C)=C(C)N1
inactive: [1]; [7] 25% | [1]; [8] 25% | [2]; [7] 19% | [2]; [8] 19% | [3]; [7] 4% | [3]; [8] 4% | [4]; [7] 16% | [4]; [8] 16% | [5]; [7] 6% | [5]; [8] 6% | [6]; [7] 7% | [6]; [8] 7%
active: [1]; at 50.0 µM 81.9% | [2]; at 50.0 µM 86.9% | [3]; at 50.0 µM 85.7% | [4]; at 50.0 µM 79.5% | [5]; at 50.0 µM 87.5% | [6]; at 50.0 µM 82.7%

Cc1cc2c(C(C)C)c(O)c(O)c(C=Nc3ccccc3S)c2c(O)c1-c1c(C)cc2c(C(C)C)c(O)c(O)c(C=Nc3ccccc3S)c2c1O
inactive: [1]; [7] -3% | [1]; [8] 53% | [1]; at 50.0 µM 36.2% | [2]; [7] -12% | [2]; [8] 28% | [2]; at 50.0 µM 55% | [3]; [7] -4% | [3]; [8] 4% | [3]; at 50.0 µM 57.3% | [4]; [7] -9% | [4]; [8] 16% | [4]; at 50.0 µM 44.6% | [5]; [7] -8% | [5]; [8] 45% | [5]; at 50.0 µM 39.5% | [6]; [7] -5% | [6]; [8] 66% | [6]; at 50.0 µM 53.5%

CCN(CC)Cc1cc2c(cc1O)CC[C@@H]1[C@@H]2CC[C@]2(C)C(=O)CC[C@@H]12
83.6% (active) and 25.6% (inactive): [1]; at 50.0 µM
active: [1]; [8] 80% | [6]; [8] 81%
78.5% (active) and 22.2% (inactive): [3]; at 50.0 µM
71.3% (active) and 20.9% (inactive): [6]; at 50.0 µM
72.5% (active) and -21.2% (inactive): [4]; at 50.0 µM
inactive: [1]; [7] 39% | [2]; [7] -5% | [2]; [8] 60% | [2]; at 50.0 µM 55.8% and 15.2% | [3]; [7] 16% | [3]; [8] 47% | [4]; [7] -2% | [4]; [8] 11% | [5]; [7] 15% | [5]; [8] 67% | [5]; at 50.0 µM 54% and 56% | [6]; [7] 38%

Cc1ccc(S(=O)(=O)Nc2cc(S(=O)(=O)O)c(N)c3c2C(=O)c2ccccc2C3=O)cc1
active: [1]; [8] 99% | [2]; [8] 99% | [4]; [8] 89% | [5]; [8] 78% | [6]; [8] 99%
inactive: [1]; [7] 51% | [1]; at 50.0 µM 60.2% | [2]; [7] 47% | [2]; at 50.0 µM 30.4% | [3]; [7] 25% | [3]; [8] 65% | [3]; at 50.0 µM 62.8% | [4]; [7] 43% | [4]; at 50.0 µM 66.2% | [5]; [7] 45% | [5]; at 50.0 µM 60.1% | [6]; [7] 53% | [6]; at 50.0 µM 60.5%

O=Nc1ccc(C=C2C(=O)C=CC2=O)cc1
active: [1]; [7] 94% | [1]; [8] 98% | [1]; at 50.0 µM 99.5% | [2]; [7] 99% | [2]; [8] 99% | [2]; at 50.0 µM 99.7% | [3]; [7] 94% | [3]; [8] 99% | [3]; at 50.0 µM 99.4% | [4]; [7] 72% | [4]; [8] 98% | [4]; at 50.0 µM 99% | [5]; [7] 84% | [5]; [8] 99% | [5]; at 50.0 µM 99.4% | [6]; [7] 97% | [6]; [8] 98% | [6]; at 50.0 µM 99.5%

O=[N+]([O-])c1ccc2ccccc2c1O
inactive: [1]; [7] 2% | [2]; [7] 8% | [3]; [7] 5% | [4]; [7] 3% | [5]; [7] -3% | [6]; [7] 3%
active: [1]; [8] 94% | [1]; at 50.0 µM 96.7% | [2]; [8] 97% | [2]; at 50.0 µM 97.7% | [3]; [8] 97% | [3]; at 50.0 µM 95.7% | [4]; [8] 98% | [4]; at 50.0 µM 97.4% | [5]; [8] 93% | [5]; at 50.0 µM 95.5% | [6]; [8] 97% | [6]; at 50.0 µM 98.5%

O=C(O)C#CC(=O)O
76.2% (active) and 1.25% (inactive): [1]; at 50.0 µM
76.2% (active) and 12.3% (inactive): [3]; at 50.0 µM
active: [1]; [8] 76%
inactive: [1]; [7] 22% | [2]; [7] 20% | [2]; [8] 20% | [3]; [7] 28% | [3]; [8] 63% | [4]; [7] 31% | [4]; [8] 30% | [4]; at 50.0 µM 17.6% and 1.65% | [5]; [7] 26% | [5]; [8] 38% | [5]; at 50.0 µM 60% and -7.7% | [6]; [7] 35% | [6]; [8] 60%
85.7% (active) and -6.9% (inactive): [2]; at 50.0 µM
75.5% (active) and 15.1% (inactive): [6]; at 50.0 µM

CCCCCCCCCCCCCCCCCCOCC(COP(=O)([O-])OCC[N+](C)(C)C)OC (configuration not stated)
90.5% (active) and -7.55% (inactive): [5]; at 50.0 µM
91.5% (active) and -31.4% (inactive): [3]; at 50.0 µM
90% (active) and 20.7% (inactive): [1]; at 50.0 µM
91.4% (active) and -4.35% (inactive): [2]; at 50.0 µM
88.2% (active) and 9.5% (inactive): [4]; at 50.0 µM
inactive: [1]; [7] -16% | [1]; [8] -9% | [2]; [7] -4% | [2]; [8] -28% | [3]; [7] -13% | [3]; [8] -14% | [4]; [7] -1% | [4]; [8] -46% | [5]; [7] -16% | [5]; [8] -28% | [6]; [7] -59% | [6]; [8] -88% | [6]; at 50.0 µM -1.25% and -47%

Cc1cc(NS(=O)(=O)c2ccc(N=Nc3cc(N=Nc4ccc(S(=O)(=O)Nc5cc(C)nc(C)n5)cc4)c4c(NC(=O)C(Cl)Cl)cccc4c3OC(=O)C(Cl)Cl)cc2)nc(C)n1 (tested in a mixture with another compound)
active: [1]; [8] 76% | [2]; [8] 92% | [3]; [8] 79% | [4]; [8] 80% | [5]; [8] 90% | [6]; [8] 70%
29.9% (inactive) and 73.2% (active): [1]; at 50.0 µM
-17.1% (inactive) and 81.5% (active): [2]; at 50.0 µM
-56.5% (inactive) and 81.5% (active): [6]; at 50.0 µM
-21.5% (inactive) and 77.2% (active): [5]; at 50.0 µM
inactive: [1]; [7] 16% | [2]; [7] 15% | [3]; [7] 8% | [3]; at 50.0 µM -23.1% and 69.2% | [4]; [7] 16% | [4]; at 50.0 µM -3.85% and 41.8% | [5]; [7] 21% | [6]; [7] 21%
